# Laboratory results from PubChem BioAssay (NCI).
# About 83,000 compounds went through this panel and 20% of them were active in at least one assay; those are over-represented in the sample as a whole.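 A percent growth of 40 corresponds to 60% growth inhibition; 0 means no net growth; -100 means all cells died. Active threshold: below 10.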 A number with no mark means an inactive call. Active and inactive are the calls of the source.
# Columns and labels:
# Experiment in all cases: NCI-60 one-dose screen, 48 h (100 = growth as untreated, 0 = no growth, -100 = all killed)
# Conditions in all cases: 10 µM unless noted
# HCT-15 colon = system: HCT-15 colon
# HT29 colon = system: HT29 colon
# SNB-75 CNS = system: SNB-75 CNS
# SNB-19 CNS = system: SNB-19 CNS
# U251 CNS = system: U251 CNS
# PC-3 prostate = system: PC-3 prostate
# SK-MEL-5 melanoma = system: SK-MEL-5 melanoma
# UACC-62 melanoma = system: UACC-62 melanoma
# LOX IMVI melanoma = system: LOX IMVI melanoma
# SK-MEL-28 melanoma = system: SK-MEL-28 melanoma
# SK-MEL-2 melanoma = system: SK-MEL-2 melanoma
# SN12C renal = system: SN12C renal
# UO-31 renal = system: UO-31 renal
# TK-10 renal = system: TK-10 renal
# ACHN renal = system: ACHN renal
# CAKI-1 renal = system: CAKI-1 renal
# A498 renal = system: A498 renal
# CCRF-CEM leukemia = system: CCRF-CEM leukemia
# MOLT-4 leukemia = system: MOLT-4 leukemia
# EKVX NSCLC = system: EKVX NSCLC
Structure (SMILES),growth (HCT-15 colon),growth (HT29 colon),growth (SNB-75 CNS),growth (SNB-19 CNS),growth (U251 CNS),growth (PC-3 prostate),growth (SK-MEL-5 melanoma),growth (UACC-62 melanoma),growth (LOX IMVI melanoma),growth (SK-MEL-28 melanoma),growth (SK-MEL-2 melanoma),growth (SN12C renal),growth (UO-31 renal),growth (TK-10 renal),growth (ACHN renal),growth (CAKI-1 renal),growth (A498 renal),growth (CCRF-CEM leukemia),growth (MOLT-4 leukemia),growth (EKVX NSCLC)
CC1=CC2(C)/C=C(C)/C=C\CC(O)/C=C3/C=CC(=C4C(=O)OC2(CC1C)C4=O)OC3 (stereo not drawn),-56.9% (active),-6.52% (active),53.3%,56.4%,-50.2% (active),-8.09% (active),56.7%,6.46% (active),-89.1% (active),-87.6% (active),-89.2% (active),-40.8% (active),-53% (active),-86.8% (active),-94.7% (active),-89.5% (active),55.3%,-39.4% (active),-35.1% (active),–
Clc1nc(Cl)c2ncn(CC3(Cn4cnc5c(Cl)nc(Cl)nc54)COC3)c2n1,-89.9% (active),-70.1% (active),-96.6% (active),-99.1% (active),-95.9% (active),-98.4% (active),-96.2% (active),-92.4% (active),-89.2% (active),-97.9% (active),-76% (active),-86.6% (active),-97.7% (active),-93.2% (active),-98.7% (active),–,-88.6% (active),–,-66.8% (active),-71.6% (active)
COc1ccc2c(/C=C3/C(=O)NC(=S)NC3C)cc(=O)oc2c1 (stereo not drawn),103%,88.8%,87.3%,102%,94.2%,78.6%,99.4%,96.8%,95.3%,109%,86.8%,97.7%,88.3%,93.5%,108%,–,91.5%,93.2%,90.5%,101%
[2H]C1([2H])NC([2H])([2H])C([2H])([2H])N(c2ccc(Nc3ncc4cc(C(=O)N(C)C)n(C5CCCC5)c4n3)nc2)C1([2H])[2H],85%,34%,65.5%,64.3%,61.4%,62.3%,78.3%,78.7%,49.2%,88.6%,94.3%,74.9%,61.2%,43%,57.4%,–,–,54.1%,8.74% (active),65.2%
CCCCCCCC(=O)Nc1nc2[nH]c(CN3CCN(Cc4cccc(I)c4)CC3)c(CN3CCN(Cc4cccc(I)c4)CC3)c2c(=O)[nH]1,-91.5% (active),-69.8% (active),-73.2% (active),-87.5% (active),-94.6% (active),-45.7% (active),2.56% (active),-98.1% (active),-96.6% (active),-78.1% (active),-34% (active),-87.3% (active),-99.9% (active),-91.9% (active),-98.9% (active),–,45.5%,1.17% (active),-36% (active),-44.5% (active)
O=C1C(=O)c2c(nc3ncccn23)-c2ccccc21,-67.2% (active),-17.2% (active),-92.8% (active),-88% (active),-84% (active),-4.28% (active),-99.4% (active),-92.8% (active),-88% (active),-85.7% (active),-58.9% (active),-82.3% (active),-98.4% (active),-52.4% (active),-100% (active),–,-95.9% (active),-3.54% (active),-46.6% (active),-75.8% (active)
O=C(OC(OC(=O)c1cc(Cl)cc(Cl)c1)c1cccc2ccccc12)c1ccccc1 (stereo not drawn),106%,86.7%,99.3%,100%,98.3%,91.2%,102%,86.4%,92.3%,111%,91.1%,97.5%,75.6%,90.7%,102%,–,84.8%,93.6%,103%,97.7%
COC(=O)C(c1ccccc1)C(CC(=O)c1ccccc1)c1ccccc1 (stereo not drawn),97.1%,79.1%,83.2%,101%,92.2%,62.3%,82.1%,88.7%,82.7%,91.8%,85.5%,102%,75%,92.4%,86.6%,–,–,84.7%,71%,58.3%
O=C(Nc1ccc2ncnc(Nc3ccc(Oc4cccc(F)c4)c(Cl)c3)c2c1)c1ccc(CNCCO)cc1,22.8%,-69.2% (active),65.1%,58.8%,-34% (active),27.7%,73.7%,106%,-76.2% (active),-44.9% (active),94.2%,48.6%,73.9%,57.1%,28.8%,–,71.6%,-19.9% (active),-0.727% (active),47.9%
COc1ccc(-c2c[nH]c(C(=O)O)c2-c2cc(OC)c3c(c2OC)OCO3)cc1,103%,110%,91.6%,101%,104%,103%,102%,95.4%,95.4%,104%,109%,99.9%,90.3%,116%,100%,–,95%,–,102%,105%
CC(O)/C=C/C=C/C(O)CC/C=C/C(=O)NCC(C)(C)O (stereo not drawn),104%,102%,96.3%,99.6%,98.3%,91.7%,99.1%,90.1%,95.3%,111%,81.9%,99.2%,78.4%,109%,106%,–,99.7%,95%,76.2%,107%
CSc1nc(O)c(-c2ccccc2)c(=O)[nH]1,102%,99.9%,97.1%,100%,101%,96.9%,101%,93.1%,101%,101%,103%,96.9%,92%,97%,93.3%,–,–,102%,97%,94.6%
COc1cc(C2NC(c3cc(OC)c(OC)c(OC)c3)C(C#N)(C#N)C2(C#N)C#N)cc(OC)c1OC (stereo not drawn),97.9%,105%,80.7%,98.5%,106%,99.3%,89.5%,98.2%,98.2%,96.5%,101%,100%,83.8%,103%,97.7%,–,107%,136%,96.8%,97.6%
c1ccc2c(-c3c4ccsc4cc4[nH]c5ccccc5c34)c[nH]c2c1,24.7%,8.87% (active),20.3%,48.5%,38.7%,36.1%,31.9%,44.8%,26.9%,48.9%,23.9%,50.1%,40.1%,76%,43.3%,–,–,19.8%,32.2%,53.3%
C=C1C(=O)O[C@H]2[C@H]1CC/C(COC(=O)CCCc1c[nH]c3ccccc13)=C\CC[C@@]1(C)O[C@@H]21,7.56% (active),21.7%,76.4%,71.2%,56.4%,50.7%,71.5%,70.1%,-3.89% (active),92.6%,88.4%,54.8%,58.5%,94.7%,59.5%,–,103%,1.43% (active),3.73% (active),74.3%
CC1=NNC(=O)C1CCC(=O)N/N=C(\C)c1ccc2ccccc2c1 (stereo not drawn),107%,116%,121%,114%,109%,94.9%,105%,97.5%,99.5%,109%,102%,102%,84.8%,130%,111%,–,110%,105%,88.9%,154%
